An excerpt weighted towards active compounds, which were near 0.83% of everything screened.
Menin MLL FP TR – qHTS Assay for Inhibitors Targeting the Menin-MLL Interaction in MLL Related Leukemias: Competition With Texas Red Labeled MLL-derived Mutant Peptide. Menin + Texas Red MLL mutant peptide, fluorescence polarization. Potency, µM (highest dose often 61.6 µM), most hits filed as inhibitors. 270,000 compounds, 0.23% hits. AID 1768, 2009; active = well fitted inhibition curve with a large enough effect in the polarisation, with a control signal flat, not every such curve was filed as active; inconclusive = small, poorly fitted or top-dose-only effect, or effect the other way, or a change in a side signal; inactive = no such curve, though single readings can be large or run the other way; the % refers to the polarisation
Menin-MLL FL inh – qHTS Assay for Inhibitors Targeting the Menin-MLL Interaction in MLL Related Leukemias: Competition With Fluorescein Labeled MLL-derived Peptide; FP activity change, % at 61.4 µM; 290,000 tested, under 10 active; Fluorescence polarization, fluorescein-MLL peptide displacement from menin; active = well fitted curve in the direction sought with a large enough effect in the polarisation, not every such curve was filed as active; inconclusive = small, poorly fitted or top-dose-only effect, or effect the other way, or a change in a side signal; inactive = no such curve, though single readings can be large or run the other way; the % refers to the polarisation
MLL CXXC-DNA inh – qHTS Fluorescence Polarization Assay for Inhibitors of MLL CXXC domain - DNA interaction | Histone-lysine N-methyltransferase 2A (Homo sapiens), Q03164 | MLL-CXXC / FITC-HOXA9 DNA fluorescence polarization | 290,000 compounds, 0.037% hits | Potency, µM (top dose mostly 115 µM), hits mostly inhibitors; active = well fitted inhibition curve with a large enough effect in the polarisation, with a control signal flat, not every such curve was filed as active; inconclusive = small, poorly fitted or top-dose-only effect, or effect the other way, or a change in a side signal; inactive = no such curve, though single readings can be large or run the other way; the % refers to the polarisation
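Fluorescence polarization: 7 uM MLL-CXXC (stock) preincubated 5 min with compounds, then 50 nM fluorescein-HOX-A9 DNA (stock) added; 30 min ambient. Buffer 50 mM Tris-HCl pH 7.5, 50 mM NaCl, 1 mM DTT, 0.05% BSA.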
CtBP-E1A inh – qHTS Assay for Inhibitors of the CtBP/E1A Interaction | CtBP / adenovirus E1A interaction (AlphaScreen) | AlphaScreen GST-E1A/His-CtBP binding, 1536-well; active compounds read low | activity change, % (no concentration beside the values) | 340,000 compounds, 0.49% hits | AID 651724, 2012
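Steps: dispense buffer (Tris pH 8.0, NaCl 300 mM, TCEP 1 mM, BSA, Tween 20); add 5X protein mix (GST-E1A, His-CtBP, 125 nM each); pin 23 nL compound; 2 h at 37 °C, dark; add 5X beads (50 ug/mL); 1 h; read.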
GLS inhibitor – qHTS for Inhibitors of Glutaminase (GLS); Glutaminase kidney isoform, mitochondrial (Homo sapiens), O94925; GLS enzymatic activity, qHTS titration; Potency, µM (top dose mostly 45.5 µM), usual class: inhibitors; 410,000 compounds, 0.21% hits; AID 624170, 2012; active = well fitted inhibition curve with a large enough effect; inconclusive = small, poorly fitted or top-dose-only effect, or another doubt; inactive = no such curve, though single readings can be large or run the other way
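hKGA in 45 mM KH2PO4 (pH 8.2), 0.02% Tween-20 with compound, then 1mM L-Glutamine (stock as added) plus glutamate oxidase/HRP/Amplex red coupling mix. Fluorescence read initially and after 30 min at RT; signal change reflects glutamate formation.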
Six1-Eya2 inh – qHTS Assay for Inhibitors of the Six1/Eya2 Interaction | Homeobox protein SIX1 (Homo sapiens) + Protein phosphatase EYA2 (Homo sapiens), … | AlphaScreen GST-Six1/His-Eya2 binding, biochemical; active compounds read low | activity change, % (no concentration beside the values) | 360,000 compounds, 0.56% hits | AID 651725, 2012
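Compounds are tested against tagged Six1 and Eya2 proteins bridged by glutathione donor and nickel acceptor beads; after a one-hour incubation at 37 °C without light, AlphaScreen emission is recorded.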
A number is an active result; . = inactive; ? = inconclusive; / = no result given; ! = not confirmed by another sample; [ ] = dose if it differs, or a comment. Rule as the data show it, unless noted: active = activity change below about -65%; inconclusive = mostly about -30% to -63%; inactive = weaker than that.

SMILES | Menin MLL FP TR | Menin-MLL FL inh | MLL CXXC-DNA inh | CtBP-E1A inh | GLS inhibitor | Six1-Eya2 inh
CCCCNC(=S)N/N=C/c1cccc(OCC)c1O | / | . | . | . | 8.9µM | .
CCCCN1C(=O)C(=O)N(CC(=O)Nc2ccccc2C(C)=O)C1=O | / | / | / | . | . | .
CC(=O)c1ccc(OC(=O)CCc2ccccc2)cc1 | . | . | . | ? | . | -79.5
O=[N+]([O-])c1ccc(S(=O)Cc2ccccc2)c([N+](=O)[O-])c1 (centres undefined) | / | / | / | . | . | ?
O=C(CNC(=O)c1ccccc1Br)N/N=C/c1cc(Br)ccc1O | . | . | . | -73 | . | ?
Cc1cc(C)c(S(=O)(=O)c2c(C)cccc2C)c(Cl)n1 | . | . | . | . | 11.2µM | .
O=C1CCCC/C1=C\Nc1ccc(O)cc1 | 31.6µM | . | . | . | . | .
C[Se]CC[C@H](N)C(=O)O | . | . | . | / | . | /
O=C(Oc1ccc(C(=S)N2CCOCC2)cc1)c1ccc(Br)cc1 | . | . | . | . | . | -89
O=C(NNc1ccccn1)C(=O)NNS(=O)(=O)c1ccc(F)cc1 | . | . | . | -92 | . | -90
COC(=O)N/N=C\C=C\c1ccc2c(c1)OCO2 | . | . | . | . | . | .
O=c1c2c([N+](=O)[O-])cc([N+](=O)[O-])cc2sn1-c1ccc(Br)cc1 | ? | . | . | . | 11.2µM | ?
CCOC(=O)c1c(NC(=O)CC2Nc3ccccc3NC2=O)sc(C)c1C (centres undefined) | . | . | . | . | 12.6µM | .
COC(=O)c1ccc(OC(=O)c2ccco2)cc1 | . | . | . | . | . | ?
O=C(N/N=C/c1cc(Cl)ccc1O)c1cccnc1 | . | ? | . | -91 | . | -68
COc1ccc(O)c(/C=N/NC(=O)c2cc(=O)[nH]c3ccccc23)c1 | / | . | . | ? | . | -92
COc1cc2oc(=O)cc(-c3ccc(-c4ccc(NC(C)=O)cc4)cc3)c2c(OC)c1OC | . | . | / | / | / | /
Cc1ccc(N=Nc2c(O)[nH]c3ccc(F)cc23)cc1 | / | . | ? | . | . | .
COc1cc2[nH]c(=S)nc(NCc3ccccn3)c2cc1OC | . | ? | . | ? | . | -70
O=[N+]([O-])c1ccc(NC(c2ccccc2)c2ccc3cccnc3c2O)cc1 (centres undefined) | / | / | / | . | . | .
Oc1cccc(/C=N/Nc2ccc(Cl)nn2)c1 | . | . | . | . | . | .
Cc1cccc(C)c1NC(=S)N(CCN(C)C)C(C)c1ccccn1 (centres undefined) | . | . | . | -72.1 | . | -82.9
COc1ccc(Br)cc1CNCc1c(C(=O)O)c(C)n(Cc2ccccc2C)c1C | / | / | / | / | . | /
O=C1c2ccccc2C(=O)N1/N=C/c1ccc(O)c(O)c1 | . | . | . | . | 2.5µM | .
CN(C)c1ccc(C(=S)Nc2ccccc2)cc1 | . | . | . | . | . | .
SMILES | Menin MLL FP TR | Menin-MLL FL inh | MLL CXXC-DNA inh | CtBP-E1A inh | GLS inhibitor | Six1-Eya2 inh
O=C1C(=C(c2ccccc2)c2ccccc2)Nc2ccccc21 | ? | . | . | ? | . | -70
C/C(=N\NC(=O)c1ccccc1-n1cccc1)c1ccccn1 | / | / | / | ? | . | -92
Cc1ccc(C(=O)NNC(=S)NC(=O)c2ccccc2)cc1 | / | / | / | . | . | .
Cc1ccccc1OC1C=CC(C#Cc2ccc(Br)cc2)OC1CO (centres undefined) | .[11.7 µM] | .[11.7 µM] | / | / | / | /
O=C(NNC(=O)c1c(O)c2ccccc2[nH]c1=O)c1ccccc1Br | . | . | . | ? | . | -74.8
COc1ccc2[nH]cc(CCNc3ncncc3-c3ccc(N(C)C)cc3)c2c1 | . | . | / | / | / | /
C=CCn1c(O)c(N=Nc2ccccc2O)c2ccccc21 | / | / | / | . | . | .
O=C(Nc1ccc(Br)cc1)c1ccc(Br)c(S(=O)(=O)Nc2cccnc2)c1 | . | . | . | -65.7 | . | ?
S=c1[nH]nc(-c2ccccn2)n1/N=C/c1c(Cl)cccc1Cl | / | . | . | . | . | -80
CN(C1=C(NC(=O)c2ccc(Cl)cc2)C(=O)c2ccccc2C1=O)c1ccccc1 | . | . | . | -88 | . | -86
Cc1ccc(C(=O)Nc2nc(-c3ccccn3)cs2)cc1S(=O)(=O)N1CCOCC1 | / | / | / | -92 | . | -91
O=C(N/N=C/c1sc(=O)[nH]c1-[n+]1ccc2ccccc2c1)c1ccccc1[O-] | / | / | . | -75.2 | . | ?
CC1(C)S[C@@H]2[C@H](NC(=O)C(N)c3ccccc3)C(=O)N2[C@H]1C(=O)O (some centres undefined) | . | . | / | / | / | /
COc1cccc(/C=N/NC(=O)c2cc3c(OC)ccc(OC)c3[nH]2)c1O | ? | . | ? | / | . | -68.0
COc1cc(C=c2c3ccccc3n3c2cc(-c2ccccc2)[n+]3C)cc(OC)c1OC | / | / | / | . | . | ?
Nc1ccc(N=Nc2ccccc2)c(N)n1 | ? | . | . | ? | . | .
Cc1oc2c(C)c3oc(=O)c(CCC(=O)NCCCCCC(=O)O)c(C)c3cc2c1C | . | . | . | ? | . | ?
CCOC(=O)C1=C(C)N=c2s/c(=C\c3ccc(OCC(=O)O)cc3)c(=O)n2C1c1ccccc1 (centres undefined) | ? | . | . | . | . | .
COc1ccc(C(=O)N/N=C/C(Br)=C/c2ccccc2)cc1 | . | . | . | ? | . | .
C[c-]1[c-](C)[c-](C)[c-](C)[c-]1C.[Fe].c1cc2nccc(N3CCCC3)[c-]2c1 (centres undefined) | / | / | . | . | 13µM! | .
O=S(=O)(Nc1cccc(-c2cn3cccnc3n2)c1)c1ccc(F)cc1 | . | . | . | . | . | -66.7
OC[C@H]1O[C@H](OC/C=C/c2ccccc2)[C@H](O)[C@@H](O)[C@@H]1O | / | / | / | / | . | /
COC(=O)c1c(-c2ccc(Cl)cc2)noc1N1CCN(c2cc(C)ccc2C)CC1 | / | / | / | / | . | /
CC1(C)S[C@@H]2[C@H](NC(=O)C(C(=O)Oc3ccc4c(c3)CCC4)c3ccccc3)C(=O)N2[C@H]1C(=O)O (some centres undefined) | / | / | / | / | 7.9µM | /
CCOc1ccc(NC(=O)CSC2=Nc3ccccc3C3=NC(CC(=O)NCc4ccc5c(c4)OCO5)C(=O)N23)cc1 (centres undefined) | / | / | / | / | . | /
Cc1cc(C)c(S(=O)(=O)NCCn2c(C)cc3ccccc32)c(C)c1 | ? | . | . | . | . | .
C/C(=N\NC(=O)c1cc2ccccc2cc1O)c1ccccn1 | / | / | . | . | . | .
COc1cc2[nH]c(=S)nc(NCc3cccnc3)c2cc1OC | ? | . | . | -82 | . | -69
